Experiment [1] can be described thus: BSK_BT_PBMCCytotoxicity: PBMC Cytotoxicity Assessment in the BioMAP Diversity Plus: BT Assay (AID 2284225).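 Also: PBMC viability measured by Alamar Blue dye reduction fluorescence.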 Conditions: primary human B cells with PBMC. The method in brief: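 75,000 cells/well; cpd 1 h → SEB + TSST-1 (20 ng/mL final each) → 90 h → Alamar Blue 6 h → fluor. 546/580 nm. DMSO = neg. control/baseline.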
Read-out in experiment [2]: Secreted IgG (sIgG), gene 3500
Nature of the experiment: BSK_BT_sIgG: BioMAP Diversity Plus: BT Assay for Secreted IgG (sIgG) Biomarker Activity (AID 2284226). Conditions: primary human B cells with PBMC. The method in brief: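 Secreted IgG from a human primary B cell–PBMC co-culture was measured by ELISA 24 hours after dosing, with DMSO defining baseline activity.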

A short description of experiment [3]: BSK_BT_Bcell_Proliferation: Viability Assessment in the BioMAP Diversity Plus: BT Assay for B cell Proliferation (AID 2284227). Conditions: primary human B cells with PBMC. The method in brief:
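Human B cell/PBMC co-culture; test chemical added; 72 h; TCA fix (10%), 0.1% SRB stain, A560 for total protein as a proliferation read-out; positive-direction fit vs DMSO baseline.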

Read-out in experiment [4]: Interleukin 6 (IL6), IL6 (gene 3569)
As to the kind of experiment: BSK_BT_xIL6: BioMAP Diversity Plus: BT Assay for Interleukin 6 (IL6) Biomarker Activity (AID 2284228). Conditions: primary human B cells with PBMC. Put shortly:
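IL-6 secretion measured (Luminex xMAP) in human primary B cell + PBMC co-culture at 24 h of chemical exposure; DMSO served as negative control and activity baseline, with curves fitted for increase.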

Read-out in experiment [5]: Interleukin 17A (IL17A), IL17A (gene 3605)
Nature of the experiment: BSK_BT_xIL17A: BioMAP Diversity Plus: BT Assay for Interleukin 17A (IL17A) Biomarker Activity (AID 2284229). The following applies: primary human B cells with PBMC. Put shortly: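 Human primary B cells plus PBMC, treated 24 h with chemicals; supernatant IL-17A quantified on Luminex xMAP beads. Gain of signal over DMSO control scored as activity.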

Read-out in experiment [6]: Tumor necrosis factor (Homo sapiens) (UniProt P01375)
As to the kind of experiment: BSK_BT_xTNFa: BioMAP Diversity Plus: BT Assay for Tumor necrosis factor alpha (TNF-alpha) Biomarker Activity (AID 2284230). Conditions: primary human B cells with PBMC. The method in brief:
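Read-out: Luminex xMAP quantitation of secreted TNF-alpha from a B cell/PBMC co-culture 24 h after compound addition. Signal analysed relative to DMSO vehicle, positive fitting direction.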

Read-out in experiment [7]: Vascular cell adhesion molecule 1 (VCAM1), VCAM1 (gene 7412)
As to the kind of experiment: BSK_MyoF_VCAM1: BioMAP Diversity Plus: MyoF Assay for Vascular cell adhesion molecule 1 (VCAM1) Biomarker Activity (AID 2284231). The following applies: primary human lung fibroblasts. Put shortly: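 VCAM-1 levels, lung fibroblasts, ELISA, 24 h exposure, increase scored relative to DMSO.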

Read-out in experiment [8]: Collagen I, COL1A1 (gene 1277)
Nature of the experiment: BSK_MyoF_CollagenI: BioMAP Diversity Plus: MyoF Assay for Collagen I Biomarker Activity (AID 2284238). The following applies: primary human lung fibroblasts. The method in brief: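 Measured by ELISA: Collagen I from human lung fibroblasts 24 h after compound addition, analysed for signal gain with DMSO as baseline; overt toxicity read from SRB staining of parallel cultures at the same time.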

Read-out in experiment [9]: Collagen III, COL3A1 (gene 1281)
As to the kind of experiment: BSK_MyoF_CollagenIII: BioMAP Diversity Plus: MyoF Assay for Collagen III Biomarker Activity (AID 2284239). Conditions: primary human lung fibroblasts. The method in brief:
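Multiplexed cell assay in lung fibroblasts, harvested at 24 h post-dose. Collagen III detected by ELISA, with positive-direction fitting relative to DMSO vehicle.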

Experiment [10] is described as follows: CCTE_Mundy_HCI_hNP1_Casp3_7: CCTE's Caspase-Glo 3/7 Assay in human neuroprogenitor cells for Apoptosis, Mundy Lab (AID 2284240). The method in brief:
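Neuroepithelial-lineage stem cells from WA09 embryonic cells were treated with chemicals after 40–44 h of culture. Twenty-four hours later, caspase-3/7 activation was detected luminescently after a 30 min room-temperature reagent step, with DMSO as baseline.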

Consider 15 compounds from PubChem BioAssay (EPA / NIEHS).

Where “and” joins values, the source holds several entries; their conditions need not be identical. Identical values can stand only once. Calls of active or inactive are those of the source. The calls were made as follows: active = hit-call score of the fitted dose curve at least 0.9, where 1 is the maximum; inactive = score below 0.9.

Sequence of Tumor necrosis factor (Homo sapiens) (P01375 whole entry, looked up): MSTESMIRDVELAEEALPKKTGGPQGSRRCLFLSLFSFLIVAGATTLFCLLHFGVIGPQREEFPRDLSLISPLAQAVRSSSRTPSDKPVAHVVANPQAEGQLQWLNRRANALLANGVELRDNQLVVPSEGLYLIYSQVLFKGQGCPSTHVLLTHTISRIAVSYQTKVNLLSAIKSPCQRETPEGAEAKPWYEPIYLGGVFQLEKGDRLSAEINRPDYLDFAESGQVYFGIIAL

In the case of `O=C(O)CCC(F)(F)C(F)(F)C(F)(F)C(F)(F)C(F)(F)C(F)(F)C(F)(F)F`, the outcome in [1], in [3], in experiment [4], in experiment [5], in [6] and in experiment [7] was inactive. Besides, the outcome in experiment [8], in experiment [9] and in experiment [10] was inactive. Besides, the AC50 (commonly the concentration at which the activity in the assay is half-maximal) in experiment [2] was 3.33 µM (active) and 5.61 µM (active).
Turning to `O=S(=O)(O)CCC(F)(F)C(F)(F)C(F)(F)C(F)(F)C(F)(F)C(F)(F)C(F)(F)C(F)(F)F`, the outcome in experiment [1], in experiment [2], in experiment [3], in [4], in [5] and in [6] was inactive. Besides, the result in experiment [7], in experiment [8], in experiment [9] and in experiment [10] was inactive.
As to `O=C(Cl)C(F)(F)C(F)(F)C(F)(F)C(F)(F)C(F)(F)C(F)(F)F`, the outcome in [1], in experiment [2], in experiment [3], in [4], in [5] and in experiment [6] was inactive. Further, the result in experiment [7], in experiment [8] and in experiment [9] was inactive.
On to `Cc1ccc(S(=O)(=O)C(I)I)cc1`, for which the concentration at half-maximal activity (AC50) in experiment [1] was 4.06 µM (active); in experiment [2] it was 2.03 µM (active); in [3] it was 2.97 µM (active); in experiment [4], 2.82 µM (active); in experiment [5], 2.36 µM (active); in [6], 4.64 µM (active). Moreover, the figures for the AC50 in experiment [7], in [8] and in experiment [9] were 7.94 µM (active), 8.3 µM (active) and 10.5 µM (active), respectively.
For the compound `O=C(F)C1(F)C(F)(F)C(F)(F)C(F)(F)C(F)(F)C1(F)F`, the outcome in experiment [1], in experiment [2], in [3], in experiment [4], in experiment [5] and in experiment [6] was inactive. Further, the outcome in [7], in [8], in experiment [9] and in [10] was inactive.
Regarding `NC(=O)C(F)(F)C(F)(F)C(F)(F)C(F)F`, the result in experiment [1], in [2], in experiment [3], in experiment [4], in experiment [5] and in experiment [6] was inactive. For the same compound, the result in experiment [7], in [8] and in experiment [9] was inactive.
As for `NCC(F)(F)C(F)(F)C(F)(F)C(F)(F)C(F)(F)C(F)(F)F`, the outcome in experiment [1], in experiment [2], in [3], in [4], in experiment [5] and in experiment [6] was inactive. Besides, the outcome in [7], in experiment [8] and in [9] was inactive.
For the compound `O=C(O)C(F)(F)C(F)(F)C(F)(F)OC(F)(F)F`, the outcome in [1], in [2], in [3], in experiment [4], in experiment [5] and in [6] was inactive. The result in [7], in experiment [8], in experiment [9] and in experiment [10] was inactive.
On to `O=C(O)C(F)(F)C(F)(F)C(F)(F)OC(F)(C(F)(F)F)C(F)(F)F`, for which the outcome in experiment [1], in experiment [2], in experiment [3], in experiment [4], in [5] and in experiment [6] was inactive. For the same compound, the result in [7], in experiment [8], in experiment [9] and in [10] was inactive.
`CCN(CCO)S(=O)(=O)C(F)(F)C(F)(F)C(F)(F)C(F)(F)C(F)(F)C(F)(F)C(F)(F)C(F)(F)F`: the outcome in [1] and in [10] was inactive. Moreover, the AC50 is 16.6 µM (active) in experiment [2]; 46.4 µM (active) and 30 µM (active) in experiment [3]; 41.8 µM (active) and 46.8 µM (active) in [4]; 20.2 µM (active) and 21.2 µM (active) in [5]; 21.7 µM (active) and 30 µM (active) in [6]; 12.6 µM (active) and 13 µM (active) in experiment [7]. Also, the AC50 in [8] was 19.9 µM (active) and 20.3 µM (active); in experiment [9], 18.9 µM (active) and 23.2 µM (active).
Take `CCN(CC)c1ccc(N=Nc2ccccc2)cc1`: the outcome in experiment [1] and in experiment [9] was inactive. Besides, the AC50 in experiment [2] was 18 µM (active); in [3] it was 30.3 µM (active); in [4] it was 20 µM (active); in experiment [5] it was 20 µM (active); in experiment [6] it was 31 µM (active); in experiment [7], 20 µM (active). The AC50 in experiment [8] was 20 µM (active).
As to `FC(F)(F)C(F)(F)C(F)(F)CC1CO1` (configuration not stated), the outcome in experiment [1], in [2], in experiment [3], in [4], in experiment [5] and in experiment [6] was inactive. The outcome in experiment [7], in experiment [8] and in experiment [9] was inactive.
As for `O=C(O)C(F)(F)C(F)(F)C(F)(F)C(=O)O`, the result in [1], in [2], in experiment [3], in experiment [4], in experiment [5] and in experiment [6] was inactive. The outcome in experiment [7], in experiment [8] and in [9] was inactive.
Take `NC(=O)C(F)(F)C(F)(F)C(F)(F)F`: the result in experiment [1], in [2], in experiment [3], in experiment [4], in experiment [5] and in experiment [6] was inactive. The outcome in experiment [7], in experiment [8] and in experiment [9] was inactive.
For `OCCCC(F)(F)C(F)(F)C(F)(F)C(F)(F)C(F)(F)C(F)(F)C(F)(F)C(F)(F)F`, the AC50 is 46.4 µM (active) and 23.2 µM (active) in experiment [1]; 45.9 µM (active) and 44.5 µM (active) in experiment [2]; 43.8 µM (active) and 31.8 µM (active) in experiment [3]; 42.7 µM (active) and 21.9 µM (active) in experiment [4]; 22.9 µM (active) and 21.7 µM (active) in [5]; 37.1 µM (active) and 37 µM (active) in [6]. The AC50 in experiment [7] is 12.8 µM (active) and 9.88 µM (active); in [8], 13 µM (active) and 10.9 µM (active); in experiment [9], 13.5 µM (active) and 12.2 µM (active). Also, the call in experiment [10] was inactive.
